CHO-K1 Ca antag = counter-screen for M1 antagonists: effect in parental CHO-K1 cells; ATP-induced calcium, Fluo-8 fluorescence; inhibition, % at 3 µM; AID 602250; hit rate 0.6% among 360,000;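 active = inhibition above a per-plate cutoff, the plate's mean sample inhibition plus 3 SD, cut at about 24% in these data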;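 also: 0% = DMSO plus EC80 ATP and 100% = DMSO alone without ATP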
CHO-K1 Ca PAM = nonselective activator or artifact in parental CHO-K1 calcium assay. ATP EC20, Fluo-8 calcium fluorescence; 0% at ATP EC20, 100% at ATP max. activation, % at 3 µM. hit rate 0.02% among 360,000;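 active = activation above the run cutoff, the mean activation of all test compounds plus 3 SD, cut at about 40% in these data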;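 also: peak over basal fluorescence ratio in a 140 s read after ATP addition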
CHRM1 antagonist = human CHRM1 antagonism | hit rate 1.3% among 360,000 | P11229 | AID 588852 | inhibition, % at 3 µM | CHO-K1 hM1, Fluo-8 calcium fluorescence, ACh EC80 antagonist;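 active = percent inhibition above its own plate's cutoff, namely the mean of that plate's compound wells plus 3 SD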;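 also: peak over basal fluorescence ratio during 140 s after agonist addition; 0% = ACh EC80 plus DMSO and 100% = DMSO alone without agonist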
Target sequence (P11229 whole entry, looked up): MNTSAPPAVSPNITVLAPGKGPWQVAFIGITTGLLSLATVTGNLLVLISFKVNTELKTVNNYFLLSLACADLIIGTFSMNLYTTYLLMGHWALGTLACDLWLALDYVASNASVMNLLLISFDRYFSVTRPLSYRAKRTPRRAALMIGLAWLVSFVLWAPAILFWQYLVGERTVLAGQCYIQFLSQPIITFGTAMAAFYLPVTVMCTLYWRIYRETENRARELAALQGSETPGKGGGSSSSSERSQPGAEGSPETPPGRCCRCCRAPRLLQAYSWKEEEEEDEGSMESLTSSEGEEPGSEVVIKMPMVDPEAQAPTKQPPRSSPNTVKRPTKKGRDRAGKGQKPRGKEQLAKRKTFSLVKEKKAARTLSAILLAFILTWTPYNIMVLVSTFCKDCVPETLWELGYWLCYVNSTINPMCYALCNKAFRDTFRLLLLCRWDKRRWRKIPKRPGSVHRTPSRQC
CHRM1 PAM = human CHRM1 positive allosteric modulation; CHO-K1 hM1, Fluo-8 calcium fluorescence, ACh EC20; 0% = ACh EC20, 100% = maximal ACh; AID 588819; hit rate 0.088% among 360,000; activation, % at 3 µM; in the data active = activation above about 19%, passing the limit was not always enough
M1 ag = agonists of human M1 muscarinic receptor; CHO-K1 hM1, Fluo-8 calcium fluorescence, agonist mode; 0% DMSO, 100% acetylcholine EC100; activation, % at 3 µM; hit rate 0.33% among 360,000;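 active = activation above the run's mean compound activation plus 3 SD, cut at about 16% in these data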;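 also: peak over basal fluorescence ratio within a 140 s kinetic read after compound addition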
CHO-K1 Ca ag = M1 agonist counterscreen hit in parental CHO-K1 cells; Fluo-8 calcium fluorescence; scaled to maximal ATP response, vehicle zero; activation, % at 3 µM; hit rate 0.48% among 360,000; AID 602248; in the data active = activation above about 15%;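 also: untransfected CHO-K1 host cells lacking M1 receptor as counterscreen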
The depositor's hits bear a star. This is a sample that favours compounds with a hit; in the whole collection about 2.3% have one here.

SMILES	CHO-K1 Ca antag	CHO-K1 Ca PAM	CHRM1 antagonist	CHRM1 PAM	M1 ag	CHO-K1 Ca ag
COC(=O)c1ccc(N2CCN(S(=O)(=O)c3ccc4ccccc4c3)CC2)c([N+](=O)[O-])c1	28*	2	23	-3	0	0
N#Cc1cn(CCOC(=O)c2cccc(C(F)(F)F)c2)c(=O)[nH]c1=O	37*	-13	10	-11	-3	1
O=C(Cn1cc(C(=S)N2CCOCC2)c2ccccc21)N1CCOCC1	-6	19	-27	9	-2	1
O=C(CCc1ccccc1)NC1(Cc2ccccc2)CCN(CCc2cccs2)C1=O (configuration not stated)	-14	17	-4	-1	-6	4
CN1CCC(=C2c3ccccc3CCc3sccc32)CC1	-3	17	98*	-26	-4	2
CCOC(=O)C1CCCN(C(=S)NC2CCCCC2)C1 (configuration not stated)	-16	13	2	-8	39*	1
CCCN(C(=O)CSCc1ccc(C)cc1)c1c(N)n(Cc2ccccc2)c(=O)[nH]c1=O	-1	-10	-5	4	-1	-1
COc1ccc(CCNS(=O)(=O)c2ccc(Br)cc2)cc1	-11	12	-11	6	-2	2
COc1ccc(C2=NOC(C(=O)N3CCN(C(=O)c4ccco4)CC3)C2)cc1OC (configuration not stated)	-16	31	-13	8	-2	3
Cc1ccc(OC(C)C(=O)OCC(=O)Nc2sccc2C(N)=O)cc1 (configuration not stated)	5	-10	17	-8	4	15*
NC(=O)c1cccc(-c2cnc3c(Nc4cccc(OC(F)(F)C(F)F)c4)nccn23)c1	31*	-16	-4	6	2	0
Cc1ccc(OCC(=O)Nc2ccc(N3CCCC3)cc2)cc1C	-7	6	21	-22	-9	0
Cc1ccc(NC(=O)c2cc(S(=O)(=O)N(C)C)ccc2N2CCCC2)cc1S(=O)(=O)N(C)C	-3	8	32*	-21	-7	1
Cc1ccccc1Cn1c(C)c(C(=O)NCc2cccc(Cl)c2)sc1=O	-11	14	-8	7	0	2
Cc1c(C(=O)NCc2n[nH]c(=S)n2-c2ccc(F)cc2)cccc1[N+](=O)[O-]	-18	19	4	2	-2	1
O=C(c1cccc2c1-c1ccccc1/C2=N/O)N1CCCCC1	25*	-7	-10	5	-2	0
O=C1[C@H](Oc2ccccc2)[C@@H](c2ccncc2)N1c1ccncc1	-8	20	-5	3	0	1
CCOc1ccc(CCNC(=O)COC(=O)C2CC2)cc1OCC	-3	17	-16	8	-2	3
COC(=O)c1nc2n(n1)C(c1ccc(OC)c(OC)c1)C(C(=O)OC1CCCCC1)=C(C)N2 (configuration not stated)	28*	-8	14	-3	-1	0
CC(C(=O)O)c1ccc(N2Cc3ccccc3C2=O)cc1 (configuration not stated)	15	-9	-16	-9	-6	0
Cn1cccc1C1Nc2ccccc2NC2=C1C(=O)CC(C)(C)C2 (configuration not stated)	21	1	42*	-6	1	3
CN(C)c1ccc(C(=O)C=Cc2ccc([N+](=O)[O-])cc2)cc1	-5	2	-6	2	-1	0
COc1cccc(N2CCN(CC(=O)Nc3ccccc3C(=O)NCCc3ccccc3)CC2)c1	-4	0	22	-12	-4	4
Cc1nc2nc(C)n(CCN3CCOCC3)c(=O)c2c(-c2cccc([N+](=O)[O-])c2)c1C(=O)CCCCCCCCCCN1CCC(c2ccccc2)(c2ccccc2)CC1	9	12	100*	-29	-1	6
CN(C)CCCN(Cc1ccccc1)C(=S)Nc1ccc(F)c(Cl)c1	-6	-10	38*	-21	-7	2
SMILES	CHO-K1 Ca antag	CHO-K1 Ca PAM	CHRM1 antagonist	CHRM1 PAM	M1 ag	CHO-K1 Ca ag
CC(=O)Nc1cccc(-c2ccnc3c2CC(C(=O)Nc2ccc(Cl)cc2)O3)c1 (configuration not stated)	-5	2	-7	3	2	4
CC(NC(=O)c1ccccc1NC(=O)CN1CCc2ccccc2C1)c1ccccc1 (configuration not stated)	-13	40*	-2	3	4	7
Cc1cc(N2CCC(C)CC2)c(F)cc1[N+](=O)[O-]	-7	10	-1	5	-4	0
CN(c1ccccc1)S(=O)(=O)c1ccc(NC(=O)c2ccccc2)cc1	8	-9	13	-9	-3	2
O=C(NCCc1ccccc1)C(=O)c1cn(CC(=O)N2CCCC2)c2ccccc12	24*	-10	-8	7	-4	1
CC(=O)c1cnc(Nc2cccc(Cl)c2Cl)s1	1	20	-9	10	-5	17*
O=C1C2C3C=CC(C4CC34)C2C(=O)N1c1cccc2ccccc12 (configuration not stated)	-5	24	-8	6	12	18*
CCN1CCC(CN2CCNC2=S)CC1	-6	16	-4	2	-9	0
O=C(COc1ccc(Br)cc1CO)Nc1ccc(S(=O)(=O)N2CCCC2)cc1	5	-23	58*	-26	-3	4
CC/C(=N\NC(=O)Nc1ccccc1)c1ccccc1	34*	2	9	3	-2	1
COc1ccc2ccccc2c1-c1sc(Nc2ccccc2)n[n+]1-c1ccc(F)cc1	-9	-3	28	-20	7	16*
CC(C)(C)c1ccc(CC(=O)N2CCC2(C)C(=O)Nc2cnc3ccccc3c2)cc1 (configuration not stated)	-2	10	36*	-21	0	11
CN(Cc1ccsc1)C(=O)CCc1nnc(CCCc2ccccc2)o1	-11	17	-9	7	-3	1
C=CCN(C(=O)CSc1nc2ccsc2c(=O)n1Cc1ccc(C(=O)O)cc1)c1ccccc1	-6	13	-6	2	5	2
CCOc1ccc(NC(=O)CN(C)C(=O)c2c(C)nn(-c3ccc(F)cc3)c2Cl)cc1OCC	7	-13	-16	15	-5	0
CCCn1c(=O)[nH]c2ccccc21	5	8	-1	5	1	1

Screening results as filed in PubChem BioAssay.
